Source: PubChem BioAssay (NCATS)
Inconclusive results are not listed. The source made the active and inactive calls. The call rests on the fitted dose curve; in most records, active means well fitted cell-killing curve with a large enough effect; inconclusive means small, poorly fitted or top-dose-only effect, or effect the other way; inactive means flat fitted curve, though single readings scatter.

tested on: Tov-21-G; assay: Primary qHTS to identify gynecologic anti-cancer compounds using libraries of approved drugs and bioactive compounds (AID 1345084); conditions: Gynecologic cancer cell panel viability, ATPlite luminescence, 48 h; series mostly up to 57.5 µM; activity change, negative = cytotoxicity: at the top concentration; further: nearly all actives have a fitted effect of over 55% in size
Outline: (§1)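 Five-concentration response, 48 h; readout is ATP-driven luciferase luminescence.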
On the % scale 0 is the no-effect control and ±100 the full control effect.

SMILES | activity change, negative = cytotoxicity
CC(=O)N[C@H]1[C@H](O[C@H]2CC[C@]3(C)C4CC=C5[C@@H]6CC(C)(C)CC[C@]6(C(=O)O)[C@H](O)C[C@@]5(C)[C@]4(C)CC[C@H]3C2(C)C)O[C@H](CO)[C@@H](O)[C@@H]1O (some centres undefined) | 5.36% [at 25.3 µM] (inactive)
C=C1CCC2C(C)(C(=O)O)CCCC2(C)C1CC/C(C)=C\CO (centres undefined) | 1.11% [at 38.5 µM] (inactive)
C=CC(C)(C)C12Nc3c(ccc4c3OC(C)(C)C=C4)C1(O)CC1C(=O)N3CCCC3C(=O)N12 (centres undefined) | -3.97% [at 25.3 µM] (inactive)
COc1ccc(C(=O)OC2C3C=COC(OC4OC(CO)C(O)C(O)C4O)C3C3(CO)OC23)cc1OC (centres undefined) | -0.561% [at 25.3 µM] (inactive)
CC(C)C1NC(=O)C2CCCN2C1=O (centres undefined) | 0.498% (inactive)
C[C@]12CCC[C@](C)(C(=O)O)C1CCC13CC(CO)C(CCC12)C3 (some centres undefined) | -4.52% [at 38.5 µM] (inactive)
CC1(C)C(=O)N2c3ccccc3C(O)(CC(C(=O)O)n3cnc4ccccc4c3=O)C2N1O (centres undefined) | -1.32% [at 25.3 µM] (inactive)
Cc1oc(S(=O)(=O)N2CCCCC2)cc1NC(=O)Nc1ccccc1 | 11.2% (inactive)
CC1(C)CC[C@]2(C(=O)O[C@@H]3O[C@H](CO)[C@@H](O)[C@H](O)[C@H]3O)CC[C@]3(C)C(=CCC4[C@@]5(C)CC[C@H](O[C@H]6O[C@H](CO)[C@@H](O)[C@H](O[C@@H]7O[C@H](CO)[C@@H](O)[C@H](O)[C@H]7O)[C@H]6O)C(C)(C)C5CC[C@]43C)[C@@H]2C1 (some centres undefined) | -3.87% [at 11.6 µM] (inactive)
C/C=C(\C)C(=O)O[C@H]1C=CC(=O)O[C@H]1/C=C/[C@H](O)[C@@H](C)O | -23.2% (inactive)
C=C(CC/C=C(\C)C(=O)O)C1(O)CC=C(C)CC1 (centres undefined) | -11.3% (inactive)
CC(=O)OC/C(=C/C(=O)O)CC[C@@H]1C(C)=CC(=O)[C@@H]2C(C)(C)CCC[C@@]12C | 0.228% [at 38.5 µM] (inactive)
CN(C)c1ccc(C2O[C@@H](c3ccccc3)C[C@H](c3ccccc3)O2)cc1 (some centres undefined) | 9.79% (inactive)
Fc1ccc(-c2c3cccc(C(F)(F)F)c3nn2Cc2ccc(F)cc2Cl)cc1 | 18.2% (inactive)
Cc1onc(-c2c(Cl)cccc2Cl)c1CC(=O)NCc1ccc(OCC(F)(F)F)nc1 | -0.0977% (inactive)

tested on: Tov112D; assay: as above; conditions: Gynecologic cancer cell panel viability, ATPlite luminescence, 48 h; series mostly up to 57.5 µM; activity change, negative = cytotoxicity: at the top concentration
Outline: as §1

SMILES | activity change, negative = cytotoxicity
Cc1ccccc1-n1nc(-c2c(-c3ccc(F)cc3)nn3c2NC[C@@H](CO)C3)ccc1=O | -1.32% (inactive)
C[C@@H]1O[C@@H](OC(=O)Cc2ccccc2)[C@H](O)[C@H](O)[C@H]1O | 3.15% (inactive)
C=C(C(=O)O)C1CC(O)C2(C)CCCC(C)(O)C2C1 (centres undefined) | 5.82% (inactive)
C=C1CC/C=C(/CO)C(=O)C[C@@H]2[C@@H]1C[C@@]2(C)COC(C)=O | 0.28% (inactive)
COC(=O)Cn1nc(-c2cccc(OC)c2)c2ccccc21 | 8.25% (inactive)
CC(O)/C=C/C1(O)C(C)C(O)C(O[C@@H]2O[C@H](CO)[C@@H](O)[C@H](O)[C@H]2O)CC1(C)C (some centres undefined) | -6.35% [at 25.3 µM] (inactive)
CC(C)=CCC[C@](C)(O[C@@H]1O[C@H](CO[C@@H]2O[C@@H](CO)[C@H](O)[C@H]2O)[C@@H](O)[C@H](O)[C@H]1O)[C@H]1CC[C@]2(C)[C@@H]1[C@H](O)C[C@@H]1[C@@]3(C)CC[C@H](O[C@@H]4O[C@H](CO)[C@@H](O)[C@H](O)[C@H]4O[C@@H]4O[C@H](CO)[C@@H](O)[C@H](O)[C@H]4O)C(C)(C)[C@@H]3CC[C@]12C | 10.2% [at 25.3 µM] (inactive)
CNc1nc(Cc2ccccc2)nc2c1CCNC[C@@H]2C | 6.36% (inactive)
COc1cc(C)c(C(=O)NC2C(C)OC(OC3CCC(C)C4C3C=C(C)C3/C(C)=C\CC/C(C)=C/C5(C)C=C(C(=O)O)C(C)CC56OC(=O)/C(=C(\O)C34C)C6=O)C(O)C2(C)O)c(O)c1 (centres undefined) | 8.49% [at 11.6 µM] (inactive)
CC(=O)/C=C/C1(O)C(C)CC(O[C@@H]2O[C@H](CO)[C@@H](O)[C@H](O)[C@H]2O)CC1(C)C (some centres undefined) | 0.362% [at 25.3 µM] (inactive)
COc1cc2c(cc1O)CC(O)(CO)C(CO)C2c1ccc(OC2OC(CO)C(O)C(O)C2O)c(OC)c1 (centres undefined) | -2.29% [at 25.3 µM] (inactive)
COc1cc(O)cc(O[C@@H]2O[C@H](CO)[C@@H](O[C@@H]3OC[C@](O)(CO)[C@H]3O)[C@H](O)[C@H]2O)c1OC | -2.29% [at 25.3 µM] (inactive)
CC(C)(CC(=O)N1CCCC1)NCC(=O)N1C[C@@H](F)C[C@H]1C#N | 0.565% (inactive)
COC(=O)c1ccccc1O[C@@H]1O[C@H](CO[C@@H]2OC[C@@H](O)[C@H](O)[C@H]2O)[C@@H](O)[C@H](O)[C@H]1O | 4.47% [at 25.3 µM] (inactive)
CC(=O)[C@@H]1C[C@H](C(C)(C)O[C@@H]2O[C@H](CO)[C@@H](O)[C@H](O)[C@H]2O)CC[C@@]2(CO)OC(=O)C[C@@H]12 | 0.497% [at 25.3 µM] (inactive)
C=C(C(=O)O)[C@@H]1CC[C@@]2(C)CC[C@@H](O)C(=C)C2C1 (some centres undefined) | 0.127% (inactive)
CC1(C)C2CCC1(C)C(OC(=O)C(O)(CC(=O)O)CC(=O)O)C2 (centres undefined) | 1.16% [at 38.5 µM] (inactive)
Oc1ccc(CC2NCCc3cc(O)c(O)cc32)cc1 (centres undefined) | 9.78% (inactive)
C[C@@H]1O[C@@H](OC2C(CO)OC(OCC3OC(OC(=O)[C@]45CCC(C)(C)CC4C4=CCC6[C@@]7(C)CC[C@@H](O)[C@](C)(C(=O)O)C7CC[C@@]6(C)[C@]4(C)CC5)C(O)C(O)C3O)C(O)C2O)[C@H](O)[C@H](O)[C@H]1O (some centres undefined) | 2.63% [at 11.6 µM] (inactive)
COc1cc([C@H]2OC[C@](O)(Cc3ccc(O[C@@H]4O[C@H](CO)[C@@H](O)[C@H](O)[C@H]4O)c(OC)c3)[C@@H]2CO)ccc1O | 7.77% [at 25.3 µM] (inactive)

SMILES | activity change, negative = cytotoxicity
COc1ccc(/C=C/C(=O)O[C@@H]2[C@@H](OC(C)=O)[C@@H](OC(C)=O)[C@H](O[C@H]3[C@@H]4C=CO[C@@H](O[C@@H]5O[C@H](CO)[C@@H](O)[C@H](O)[C@H]5O)[C@@H]4[C@@]4(CO)O[C@@H]34)O[C@H]2C)cc1 | 16.8% [at 25.3 µM] (inactive)
CC(C)=CCc1c(O)cc2oc3cc(C)cc(O)c3c2c1C | 6.03% (inactive)
C[C@H]1CC[C@@]2(OC1)O[C@H]1CC3C4CC[C@H]5C[C@@H](O[C@@H]6O[C@H](CO)[C@H](O[C@@H]7O[C@H](CO)[C@@H](O)[C@H](O[C@@H]8OC[C@@H](O)[C@H](O)[C@H]8O)[C@H]7O[C@@H]7O[C@H](CO)[C@@H](O)[C@H](O)[C@H]7O)[C@H](O)[C@H]6O)[C@H](O)C[C@]5(C)C4=CC(=O)[C@]3(C)[C@H]1[C@@H]2C (some centres undefined) | 2.81% [at 11.6 µM] (inactive)
CC(C)=CCC[C@](C)(O[C@@H]1O[C@H](CO[C@@H]2O[C@@H](CO)[C@H](O)[C@H]2O[C@@H]2OC[C@@H](O)[C@H](O)[C@H]2O)[C@@H](O)[C@H](O)[C@H]1O)[C@H]1CC[C@]2(C)[C@@H]1[C@H](O)CC1[C@@]3(C)CC[C@H](O[C@@H]4O[C@H](CO)[C@@H](O)[C@H](O)[C@H]4O[C@@H]4O[C@H](CO)[C@@H](O)[C@H](O)[C@H]4O)C(C)(C)C3CC[C@]12C (some centres undefined) | 0.454% [at 6.55 µM] (inactive)
CC(=O)N[C@H]1[C@H](O[C@H]2CC[C@]3(C)C4CC=C5[C@@H]6CC(C)(C)CC[C@]6(C(=O)O)[C@H](O)C[C@@]5(C)[C@]4(C)CC[C@H]3C2(C)C)O[C@H](CO)[C@@H](O)[C@@H]1O (some centres undefined) | -7.32% [at 25.3 µM] (inactive)
C=C1CCC2C(C)(C(=O)O)CCCC2(C)C1CC/C(C)=C\CO (centres undefined) | 0.161% [at 38.5 µM] (inactive)
C=CC(C)(C)C12Nc3c(ccc4c3OC(C)(C)C=C4)C1(O)CC1C(=O)N3CCCC3C(=O)N12 (centres undefined) | -0.402% [at 25.3 µM] (inactive)
COc1ccc(C(=O)OC2C3C=COC(OC4OC(CO)C(O)C(O)C4O)C3C3(CO)OC23)cc1OC (centres undefined) | -1.78% [at 25.3 µM] (inactive)
CC(C)C1NC(=O)C2CCCN2C1=O (centres undefined) | 3.64% (inactive)
C[C@]12CCC[C@](C)(C(=O)O)C1CCC13CC(CO)C(CCC12)C3 (some centres undefined) | 4.06% [at 38.5 µM] (inactive)
CC1(C)C(=O)N2c3ccccc3C(O)(CC(C(=O)O)n3cnc4ccccc4c3=O)C2N1O (centres undefined) | 1.98% [at 25.3 µM] (inactive)
Cc1oc(S(=O)(=O)N2CCCCC2)cc1NC(=O)Nc1ccccc1 | 0.41% (inactive)
CC1(C)CC[C@]2(C(=O)O[C@@H]3O[C@H](CO)[C@@H](O)[C@H](O)[C@H]3O)CC[C@]3(C)C(=CCC4[C@@]5(C)CC[C@H](O[C@H]6O[C@H](CO)[C@@H](O)[C@H](O[C@@H]7O[C@H](CO)[C@@H](O)[C@H](O)[C@H]7O)[C@H]6O)C(C)(C)C5CC[C@]43C)[C@@H]2C1 (some centres undefined) | -5.45% [at 11.6 µM] (inactive)
C/C=C(\C)C(=O)O[C@H]1C=CC(=O)O[C@H]1/C=C/[C@H](O)[C@@H](C)O | 1.97% (inactive)
C=C(CC/C=C(\C)C(=O)O)C1(O)CC=C(C)CC1 (centres undefined) | 0.65% (inactive)
CC(=O)OC/C(=C/C(=O)O)CC[C@@H]1C(C)=CC(=O)[C@@H]2C(C)(C)CCC[C@@]12C | -2.4% [at 38.5 µM] (inactive)
CN(C)c1ccc(C2O[C@@H](c3ccccc3)C[C@H](c3ccccc3)O2)cc1 (some centres undefined) | 6.35% (inactive)
Fc1ccc(-c2c3cccc(C(F)(F)F)c3nn2Cc2ccc(F)cc2Cl)cc1 | 1.94% (inactive)
Cc1onc(-c2c(Cl)cccc2Cl)c1CC(=O)NCc1ccc(OCC(F)(F)F)nc1 | 4.83% (inactive)
